# Assay outcomes from PubChem.
# HCV inhibitor = qHTS Assay for Inhibitors of Hepatitis C Virus (HCV). Huh7.5.1 HCVcc-Cre infection, luciferase reporter, 44 h. Potency, µM (titrated, usually from 41.8 µM), for inactives: at the top dose activity change, negative = inhibition, hits mostly inhibitors. 340,000 tested, 3.4% active; active = well fitted inhibition curve with a large enough effect; inconclusive = small, poorly fitted or top-dose-only effect, or another doubt; inactive = no such curve, though single readings can be large or run the other way; also: potency is read from the fitted curve at half-maximal effect; % is scaled to controls: 0 for no effect and ±100 for the full control effect
#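 Luciferase read-out (15 sec integration) after a 15 min room-temperature substrate step quantifies HCVcc-Cre infection. Cells, 1,000 per well, had compound added 4 h post-plating, then virus at ~0.5 moi, and were cultured 44 h.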
# Marburg entry inh = qHTS for inhibitors of binding or entry into cells for Marburg Virus. Marburg virus pseudotyped entry inhibition, cell reporter. Potency, µM (top dose mostly 37.8 µM), without a hit: top-dose activity change, negative = inhibition, hits mostly inhibitors. 300,000 tested, 1.8% active. AID 540276, 2011; calls by dose curve; tested in HEK293 cells; also: potency is read from the fitted curve at half-maximal effect; % is scaled to controls: 0 for no effect and ±100 for the full control effect
# HCMV inh = qHTS Assay for inhibitors of the human cytomegalovirus (HCMV); activity change, negative = inhibition, % at 57.5 µM; HFF cells, HCMV-luciferase reporter, 72 h; stronger effect = lower value; 410,000 tested, 4.5% active; AID 1259415, 2018; in the data active = activity change below about -60%; inconclusive = no clear call, values can overlap the other calls; inactive = above about -39%; also: % is scaled to controls: 0 for no effect and ±100 for the full control effect
#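 Steps: HFFs plated, 16 h 37C; compounds added; HCMV-luciferase added to MOI 1 PFU/cell; 72 h 37C; OneGlo reagent, 5 min room temperature; luminescence read, normalized to controls.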
# FMDV inh = High Throughput Screening for Foot and Mouth Disease Virus Antivirals; FMDV antiviral cell-based qHTS; 410,000 tested, 1.2% active; Potency, µM (top dose mostly 57.9 µM), without a hit: at the highest dose activity change, negative = inhibition, hits mostly inhibitors; calls by dose curve; tested in HEK293T cells; also: read-out not given here; potency is read from the fitted curve at half-maximal effect; % is scaled to controls: 0 for no effect and ±100 for the full control effect; nearly all actives have a fitted effect of over 45% in size
# LASV entry inh = qHTS for Inhibitors of binding or entry into cells for Lassa Virus. Lassa virus pseudotype entry inhibition, cell reporter. Potency, µM (top dose mostly 37.9 µM), inactives show at the highest dose activity change, negative = inhibition, hits mostly inhibitors. 300,000 tested, 1.2% active; calls by dose curve; tested in HEK293 cells; also: potency is read from the fitted curve at half-maximal effect; % is scaled to controls: 0 for no effect and ±100 for the full control effect; nearly all actives have a fitted effect of over 50% in size
# SARS PLpro yeast = qHTS of Yeast-based Assay for SARS-CoV PLP | S. cerevisiae expressing SARS-CoV PLpro, growth rescue | Potency, µM (titrated, usually from 32.9 µM), for the others: at the top dose activity, positive = growth rescue, hits mostly activators | 330,000 tested, 0.19% active; calls by dose curve; also: potency is read from the fitted curve at half-maximal effect; 0% is about no effect; nearly all actives have a fitted effect of over 55% in size
# Active calls of the source: *; ? = inconclusive; · = not tested or not shown; [ ] = dose if it differs, or a comment. The list is not random: actives were taken first. Their share in the collection is about 8%.
SMILES,HCV inhibitor,Marburg entry inh,HCMV inh,FMDV inh,LASV entry inh,SARS PLpro yeast
Cc1ccc(-c2nc3cccc(C)n3c2Nc2ccc3c(c2)OCO3)o1,·,?,4,8%,-19%[46.1 µM],·
CNc1nnc(-c2ccc(C)cc2)c2ccccc12,?,22%[46.1 µM],?,-24%,7.9µM*,-1%
CCN(C(=O)CSc1nc(-c2ccccc2)no1)c1cccc(C)c1,·,-26%[46.1 µM],-107*,?,0%[46.1 µM],·
COc1cc(C(=O)Oc2cccc(Nc3ncnc4ccccc34)c2)cc(OC)c1OC,25µM*,?,-70*,·,?,-19%
CCN(CC)CCNC(=O)c1cn(-c2ccccc2)nc1-c1cccs1,3%,?,14,-17%,-7%,-10%
COc1ccc(OCc2cc(C(=O)NCCN3CCCc4ccccc43)no2)c(Cl)c1,11µM*,-25%,25,-18%,?,0%
O=[N+]([O-])c1ccc(O)c2ncccc12,?,?,-99*,-20%,?,-17%
Cc1cccc(N2C(=O)N3[C@H](c4ccc(Br)cc4)[C@@H]4C(=O)N(C(C)(C)C)C(=O)[C@@H]4[C@]3(C)C2=O)c1,11%,·,10,-17%,·,4%
COc1ccccc1-c1c(C)c(C)nc(N)c1C#N,13%,17%,-72*,-1%,17%,5%
CCOC(=O)c1ccc(Nc2cc(C)nc(-c3ccccc3)n2)cc1,?,·,-76*,-22%,·,-2%
CC(C)(C)C1CCc2c(sc(NC(=O)c3noc4c3CCCC4)c2C#N)C1 (centres undefined),·,-16%[46.1 µM],17,9%,?,·
CC1CCN(c2nc(-c3ccccc3O)nc3ccccc23)CC1,?,-23%,53,-15%,-4%,2%
OCCNCCCCSc1ccc(Cl)cc1,10µM*,·,-12,-10%,·,-1%
CCCCCC(=O)NC(=S)Nc1ccc(N2CCCCC2)c(Cl)c1,19%,?,24,-7%,-22%,-1%
C=C1C[C@@]23CC4C5[C@@]6(C)C[C@H](O)C[C@@]57C2[C@H](O)[C@@H]1[C@H](O)[C@H]3[C@H]7N4C6,·,·,·,-12%,·,·
Cc1ccc(NCc2cccn2-c2nnc(N3CCCCCC3)s2)cc1,·,·,-28,-7%,24%[46.1 µM],·
CC1(Cc2ccc(Cl)s2)C(=O)Nc2c(Cl)ccc(Cl)c21 (centres undefined),·,·,?,-30%,·,·
CCOC(=O)c1cnc2c(OC)cccc2c1NCc1cccnc1,-18%,·,-62*,?,·,6%
Cc1noc(C)c1-c1nccc(NCc2ccccc2)n1,·,·,·,-34%,·,·
COc1ccccc1-c1c(C#N)c(N)nc2c1CCc1ccccc1-2,?,?,17,32µM*,?,-62%
COc1cccc(C2CC(=O)Nc3cc4c(cc32)OCCO4)c1OC(C)C (centres undefined),-14%,·,-11,?,·,5%
COc1ccc(C2=NCCn3nc4cc([N+](=O)[O-])ccc4c32)cc1,?,·,-26,9%,·,-1%
CC(C)C(=O)N1CCN(c2ccc(NC(=O)c3ccc([N+](=O)[O-])o3)cc2Cl)CC1,10µM*,?,-100*,25µM*,?,-2%
CCOc1ccc2nc(NC(=O)c3ccc(C)o3)sc2c1,?,?,48,-44%,8.9µM*,·
CC(C)Nc1ccc(C(CC(N)=O)NC(=O)Cc2ccc(Br)cc2)cc1[N+](=O)[O-] (centres undefined),9%,·,?,-16%,·,2%
SMILES,HCV inhibitor,Marburg entry inh,HCMV inh,FMDV inh,LASV entry inh,SARS PLpro yeast
CCc1ccc2c(c1)NC(=O)C2(C)Cc1ccc(Cl)s1 (centres undefined),·,·,?,-27%,·,·
Cc1ncc2c(c1CNC(=O)c1cncs1)CCN(C(=O)c1csc(-c3cccs3)n1)C2,·,·,·,-4%,·,·
O=C(CN1CCOCC1)N/N=C/c1c(O)ccc2ccccc12,?,?,48,-5%,11µM*,-2%
COc1ccccc1-n1c(/C=C/c2c(C)n(C)c3ccccc23)nc2ccccc2c1=O,·,·,-85*,?,?,·
O=C(Nc1nc(-c2ccccn2)cs1)c1cc(Cl)ccc1[N+](=O)[O-],10µM*,2.8µM*,-99*,-24%,4.5µM*,-5%
O=C(Nc1sc2c(c1-c1nc3ccccc3[nH]1)CCCC2)C1CCCC1,?,-11%,-13,-2%,11%,-2%
Cn1nnnc1SCCNCc1cc(Br)ccc1OCc1ccccc1Cl,·,?,-69*,?,?,·
CCCc1cc(=O)[nH]c(SCC(=O)N2CCC(C)CC2)n1,1%,·,·,-12%,·,2%
COc1ccc(C)cc1-n1nnnc1SCn1nnc2ccccc2c1=O,?,-25%,-80*,-16%,?,-2%
CCOc1ccc(/C=N/NC(=O)C2CCCC2)c(OCC)c1,-11%,2%[46.1 µM],?,16%,-25%[46.1 µM],4%
CCc1ccc(C(=O)c2cn(CC(=O)Nc3ccc(OC)cc3OC)c3ccc(CC)cc3c2=O)cc1,·,?,-21,-8%,?,·
O=C(c1ccc(COc2ccc(Br)cc2)o1)N1N=C(C(F)F)CC1(O)C(F)F (centres undefined),?,?,2,25µM*,-56%,11%
Cc1cc(C)n(/N=C/c2cccs2)c(=O)c1C#N,10%,15%,-76*,-15%,-1%,8%
O=C(CSc1nc2ccccc2nc1Cc1ccc(F)cc1)Nc1ccc2c(c1)OCO2,·,·,?,5%,-10%[46.1 µM],·
COc1cc(C#Cc2c(-c3cncn3C)n(C)c3ccc(-c4cnc(N5CCOCC5)nc4)cc23)cc(OC)c1,15%,·,47,20%,·,-1%
CCOC(=O)C1CCN(c2cc3c(cc2NC(=O)c2ccccc2F)n(C)c(=O)n3C)CC1,11µM*,-13%[46.1 µM],0,-20%,-12%[46.1 µM],?
CC1CCN(CC2CCN(C(=O)Nc3ccc(Br)cc3F)CC2)CC1,·,·,-23,-11%,20%[46.1 µM],·
Cc1n[nH]c(=O)c2c(NC(=O)CSc3nc4ccccc4c(=O)n3CCCOC(C)C)oc(C)c12,-5%,?,-98*,-15%,-1%,0%
COc1ccc(C=C(C(C)=O)C(C)=O)cc1OC,3%,-7%,25,28µM*,-14%,-20%
COc1ccc(Oc2ncc3nc(-c4cccs4)c(=O)n(Cc4cccc(OC)c4)c3n2)cc1,·,·,·,-7%,·,·
CN(c1ccc(C(=O)Nc2cccnc2)cc1)S(=O)(=O)c1ccccc1,?,-24%[46.1 µM],-71*,?,-4%,0%
